Results as given in the supplement of paper PMC8728848.
Shown is part of a subset that was picked to be rich in the strongest signals.

Experiments:
Assay in all cases: glycan array binding signal (z-score within array); higher = stronger binding
Details in all cases: glycan notation: IUPAC condensed, linker removed
[1] = molecular target: Fuc(a1-2)Gal(b1-3)GlcNAc(b1-3)Gal(b1-4)Glc
How it was run: (§1)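 Glycan array data were curated from 3228 arrays in the Consortium for Functional Glycomics database and kept only where the protein sequence was available. Glycan names were converted to IUPAC-condensed notation, and columns mapping to the same glycan were averaged. The binding signal is a within-array Z-score, averaged across arrays of the same protein sequence at different concentrations or buffers and across linkers. Negative Z-scores can be read as non-binding.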

[2] = molecular target: Fuc(a1-2)Gal(b1-3)GlcNAc6S
How it was run: as §1

[3] = molecular target: Fuc(a1-2)Gal(b1-3)[Fuc(a1-4)]GlcNAc
How it was run: as §1

[4] = molecular target: Fuc(a1-2)Gal(b1-4)Fuc(a1-3)]GlcNAc(b1-2)Man(a1-3)[Fuc(a1-2)Gal(b1-4)[Fuc(a1-3)]GlcNAc(b1-2)Man(a1-6)]Man(b1-4)GlcNAc(b1-4)GlcNAc
How it was run: as §1

[5] = molecular target: Fuc(a1-2)Gal(b1-4)GlcNAc(b1-3)[Fuc(a1-2)Gal(b1-4)GlcNAc(b1-6)]GalNAc
How it was run: as §1

[6] = molecular target: Fuc(a1-2)Gal(b1-4)[Fuc(a1-3)]GlcNAc(b1-3)Gal(b1-4)[Fuc(a1-3)]GlcNAc
How it was run: as §1

[7] = molecular target: Fuc(a1-2)[Gal(a1-3)]Gal(b1-4)GlcNAc(b1-2)Man(a1-3)[Fuc(a1-2)[Gal(a1-3)]Gal(b1-4)GlcNAc(b1-2)Man(a1-6)]Man(b1-4)GlcNAc(b1-4)[Fuc(a1-6)]GlcNAc
How it was run: as §1

[8] = molecular target: Fuc(a1-3)[Gal(b1-4)]GlcNAc(b1-3)Gal(b1-4)[Fuc(a1-3)]GlcNAc(b1-3)Gal(b1-4)[Fuc(a1-3)]GlcNAc
How it was run: as §1

[9] = molecular target: Fuc(a1-3)[Gal(b1-4)]GlcNAc(b1-3)GalNAc
How it was run: as §1

[10] = molecular target: Gal(a1-3)Gal(b1-3)GlcNAc(b1-2)Man(a1-3)[Gal(a1-3)Gal(b1-3)GlcNAc(b1-2)Man(a1-6)]Man(b1-4)GlcNAc(b1-4)GlcNAc
How it was run: as §1

[11] = molecular target: Gal(a1-3)Gal(b1-3)GlcNAc(b1-3)GalNAc
How it was run: as §1

[12] = molecular target: Gal(a1-3)Gal(b1-4)GlcNAc(b1-3)GalNAc
How it was run: as §1

[13] = molecular target: Gal(a1-3)Gal(b1-4)[Fuc(a1-3)]GlcNAc(b1-2)Man(a1-3)[Gal(a1-3)Gal(b1-4)[Fuc(a1-3)]GlcNAc(b1-2)Man(a1-6)]Man(b1-4)GlcNAc(b1-4)GlcNAc
How it was run: as §1

[14] = molecular target: Gal(a1-4)Gal(b1-4)GlcNAc(b1-3)Gal(b1-4)Glc
How it was run: as §1

Gal(a1-4)GlcNAc = molecular target: Gal(a1-4)GlcNAc
How it was run: as §1

Gal(b1-2)Gal = molecular target: Gal(b1-2)Gal
How it was run: as §1

[15] = molecular target: Gal(b1-3)GlcNAc(b1-2)Man(a1-3)[Gal(b1-3)GlcNAc(b1-2)Man(a1-6)]Man(b1-4)GlcNAc(b1-4)GlcNAc
How it was run: as §1

[16] = molecular target: Gal(b1-3)GlcNAc(b1-3)Gal(b1-4)GlcNAc(b1-3)Gal(b1-4)GlcNAc(b1-2)[Gal(b1-3)GlcNAc(b1-3)Gal(b1-4)GlcNAc(b1-3)Gal(b1-4)GlcNAc(b1-6)]Man(a1-6)[Gal(b1-3)GlcNAc(b1-3)Gal(b1-4)GlcNAc(b1-3)Gal(b1-4)GlcNAc(b1-2)Man(a1-3)]Man(b1-4)GlcNAc(b1-4)[Fuc(a1-6)]GlcNAc
How it was run: as §1

Gal(b1-3)GlcNAc6S = molecular target: Gal(b1-3)GlcNAc6S
How it was run: as §1

[17] = molecular target: Gal(b1-3)[Fuc(a1-4)]GlcNAc(b1-6)GalNAc
How it was run: as §1

[18] = molecular target: Gal(b1-4)GlcNAc(b1-2)Man(a1-3)[GlcNAc(b1-4)][Gal(b1-4)GlcNAc(b1-2)Man(a1-6)]Man(b1-4)GlcNAc(b1-4)GlcNAc
How it was run: as §1

[19] = molecular target: Gal(b1-4)GlcNAc(b1-2)[Gal(b1-4)GlcNAc(b1-4)]Man(a1-3)[GlcNAc(b1-4)][Gal(b1-4)GlcNAc(b1-2)Man(a1-6)]Man(b1-4)GlcNAc(b1-4)GlcNAc
How it was run: as §1

[20] = molecular target: Gal(b1-4)GlcNAc(b1-2)[Gal(b1-4)GlcNAc(b1-6)]Man(a1-6)[GlcNAc(b1-4)][Gal(b1-4)GlcNAc(b1-2)Man(a1-3)]Man(b1-4)GlcNAc(b1-4)GlcNAc
How it was run: as §1

[21] = molecular target: Gal(b1-4)GlcNAc(b1-3)Gal(b1-4)GlcNAc
How it was run: as §1

[22] = molecular target: Gal(b1-4)GlcNAc(b1-3)Gal(b1-4)GlcNAc(b1-3)Gal(b1-4)GlcNAc(b1-3)Gal(b1-4)GlcNAc(b1-2)Man(a1-3)[Gal(b1-4)GlcNAc(b1-3)Gal(b1-4)GlcNAc(b1-3)Gal(b1-4)GlcNAc(b1-3)Gal(b1-4)GlcNAc(b1-2)Man(a1-6)]Man(b1-4)GlcNAc(b1-4)[Fuc(a1-6)]GlcNAc
How it was run: as §1

[23] = molecular target: Gal(b1-4)GlcNAc(b1-3)Gal(b1-4)GlcNAc(b1-3)Gal(b1-4)GlcNAc(b1-3)Gal(b1-4)GlcNAc(b1-3)Gal(b1-4)GlcNAc(b1-3)Gal(b1-4)GlcNAc(b1-2)Man(a1-3)[Gal(b1-4)GlcNAc(b1-3)Gal(b1-4)GlcNAc(b1-3)Gal(b1-4)GlcNAc(b1-3)Gal(b1-4)GlcNAc(b1-3)Gal(b1-4)GlcNAc(b1-3)Gal(b1-4)GlcNAc(b1-2)Man(a1-6)]Man(b1-4)GlcNAc(b1-4)GlcNAc
How it was run: as §1

B1: AntigenI/IIA3VP1 (Streptococcus mutans), C9E3B4 (protein)
chain: AANEADYQAKLTAYQTELARVQKANADAKAAYEAAVAANNAANAALTAENTAIKKRNADAKADYEAKLAKYQADLAKYQKDLADYPVKLKAYEDEQASIKAALAELEKHKNEDGNLTEPSAQNLVYDLEPNANLSLTTDGKFLKASAVDDAFSKSTSKAKYDQKILQLDDLDITNLEQSNDVASSMELYGNFGDKAGWSTTVSNNSQVKWGSVLLERGQSATATYTNLQNSYYNGKKISKIVYKYTVDPKSKFQGQKVWLGIFTDPTLGVFASAYTGQVEKNTSIFIKNEFTFYDEDGKPINFDNALLSVASLNREHNSIEMAKDYSGKFVKISGSSIGEKNGMIYATDTLNFKQGEGGSRWTMYKNSQAGSGWDSSDAPNSWYGAGAIKMSGPNNYVTVGATSATNVMPVSDMPVVPGKDNTDGKKPNIWYSLNGKIRAVNVPKVTKEKPTPPVKPTAPTKPTYETEKPLKPAPVAPNYEKEPTPPTRLEHHHHHH
- glycan array binding signal (z-score) [1]: -1.26
- glycan array binding signal (z-score) [2]: 0.457
- glycan array binding signal (z-score) [3]: 0.481
- glycan array binding signal (z-score) [4]: 4.68
- glycan array binding signal (z-score) [5]: 0.339
- glycan array binding signal (z-score) [6]: 0.17
- glycan array binding signal (z-score) [7]: 3.1
- glycan array binding signal (z-score) [8]: -0.372
- glycan array binding signal (z-score) [9]: 2.64
- glycan array binding signal (z-score) [10]: 3.47
- glycan array binding signal (z-score) [11]: 2.79
- glycan array binding signal (z-score) [12]: -1.15
- glycan array binding signal (z-score) [13]: 0.993
- glycan array binding signal (z-score) [14]: -0.067
- glycan array binding signal (z-score) (Gal(a1-4)GlcNAc): -0.879
- glycan array binding signal (z-score) (Gal(b1-2)Gal): -0.551
- glycan array binding signal (z-score) [15]: 0.099
- glycan array binding signal (z-score) [16]: 5.61
- glycan array binding signal (z-score) (Gal(b1-3)GlcNAc6S): 0.094
- glycan array binding signal (z-score) [17]: 3.1
- glycan array binding signal (z-score) [18]: -0.555
- glycan array binding signal (z-score) [19]: -0.31
- glycan array binding signal (z-score) [20]: -0.581
- glycan array binding signal (z-score) [21]: -0.087
- glycan array binding signal (z-score) [22]: 3.27
- glycan array binding signal (z-score) [23]: 3.91
